HCV inhibitor – HCV inhibition. AID 651820. Potency, µM (top dose mostly 41.8 µM), inactives show at the highest dose activity change, negative = inhibition, usual class: inhibitors. Huh7.5.1 HCVcc-Cre infection, luciferase reporter, 44 h. 340,000 compounds, 3.4% hits; further: on the % scale 0 is the no-effect control and ±100 the full control effect
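Compounds are dispensed onto cells plated 4 h earlier at 1,000 per well, with HCVcc-Cre virus (about 0.5 moi) added next. Following 44 h of culture, luminescent signal is measured for 15 sec after 15 min with substrate at room temperature.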
SARS PLP yeast – blocks SARS-CoV papain-like protease in a yeast assay | AID 485353 | 330,000 compounds, 0.19% hits | S. cerevisiae expressing SARS-CoV PLpro, growth rescue | Potency, µM (series often up to 32.9 µM), for the others: at the highest dose activity, positive = growth rescue, most hits filed as activators; calls by dose curve; further: 0% is about no effect; nearly all actives have a fitted effect of over 55% in size
Pf growth 48h – P. falciparum growth inhibition at 48 hours (one generation); P. falciparum luciferase growth in erythrocytes, 48 h; Potency, µM (top dose mostly 28.7 µM), without a hit: at the highest dose activity change, negative = inhibition, actives largely listed as inhibitors; 310,000 compounds, 5.9% hits; AID 504832; further: on the % scale 0 is the no-effect control and ±100 the full control effect
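Parasite viability was followed by luminescence of a genomically integrated firefly luciferase. Cultures held 0.1% parasitemia at 2% hematocrit (final), incubated under 5% CO2 at 37 C.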
NS1 inh – influenza NS1 inhibition. 270,000 compounds, 0.4% hits. Potency, µM (series often up to 46.1 µM), inactives show at the highest dose activity, positive = more growth. AID 2326; calls by dose curve; further: actives are rising curves; nearly all actives have a fitted effect of over 50% in size
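Read-out: OD600 growth recovery of NS1-expressing budding yeast. Cells grown overnight at 30C in -URA glucose medium, washed, resuspended and diluted 1:100 in 2% galactose assay medium, pH 6.0. Same strain lacking NS1 served as positive control.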
Pf growth 96h – P. falciparum growth inhibition at 96 hours. P. falciparum luciferase reporter growth, 96 h. Potency, µM (top dose mostly 28.7 µM), inactives show at the highest dose activity change, negative = inhibition, actives largely listed as inhibitors. 320,000 compounds, 6.9% hits. AID 504834; further: on the % scale 0 is the no-effect control and ±100 the full control effect
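Two parasite generations (96 h, 37 C, 5% CO2) of compound exposure in infected erythrocytes (0.05% parasitemia, 2% hematocrit). Luciferase-reporter P. falciparum; decreased luminescence indicates inhibited growth, aimed at apicoplast-acting delayed death.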
AMA1 RON2 block – disrupts binding of P. falciparum AMA1 to RON2. AlphaScreen AMA1-biotinylated RON2 peptide binding. Potency, µM (highest dose often 58.2 µM), without a hit: at the highest dose activity change, negative = inhibition, actives largely listed as inhibitors. 360,000 compounds, 0.2% hits;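 further: 0% = vehicle wells and -100% = peptide control; nearly all actives have a fitted effect of over 45% in size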
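AMA1 (3D7) with his tag at 25 nM final met compounds first, then biotinylated RON2 peptide at 25 nM; detection used donor plus acceptor beads, 10 µg/mL apiece, read by AlphaScreen after 30 min at room temperature.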
An asterisk follows results filed as active; ? = inconclusive; nt = not tested or not shown. Compounds with a hit are over-represented: about 12% of the library has one in this group of screens. Unless noted, the call rests on the fitted dose curve; in most records, active means well fitted curve in the direction sought with a large enough effect; inconclusive means small, poorly fitted or top-dose-only effect, or another doubt; inactive means no such curve, though single readings can be large; an effect the other way counts as inactive or inconclusive. Potency means the concentration at half of the fitted maximal effect.

SMILES	HCV inhibitor	SARS PLP yeast	Pf growth 48h	NS1 inh	Pf growth 96h	AMA1 RON2 block
COc1ccc(CCC(=O)Nc2ccc(OC)c(S(=O)(=O)N3CCCCC3)c2)cc1	?	-8%	?	nt	?	1%
CCOC(=O)c1cc(CC)sc1NC(=O)C1CC(=O)NN1Cc1ccccc1 (stereo not given)	5.6µM*	14%	?	-5%	-12%	5%
CC(=O)O[C@H]1C(=O)[C@@]2(C)C([C@H](OC(=O)c3ccccc3)[C@]3(O)C[C@H](O)C(C)=C1C3(C)C)[C@]1(OC(C)=O)CO[C@@H]1C[C@H]2O (stereo not given in full)	?	0%	43%	0%	4%	-6%
Cc1cc(C)cc(OCCCn2ccnc2)c1	-8%	-5%	-10%	1%	4.7µM*	1%
COc1ccc(C2Nc3ccccc3C(=O)N2c2ccc(C)cc2)cc1Cn1nnc2ccccc21 (stereo not given)	4%	3%	13µM*	22%	?	12%
CC/C(=N\N=C(/CC)c1ccccc1N)c1ccccc1N	12%	nt	nt	nt	nt	-25%
O=C(Nc1ccccc1C(=O)O)c1cccc(NC(=O)c2ccccc2Cl)c1	10%	-3%	15%	2%	10µM*	-2%
CCOC(=O)C1CCCN(c2nc3ccccc3nc2C(C#N)C(=O)OCCOC)C1 (stereo not given)	-2%	0%	6.6µM*	1%	8.3µM*	-8%
CC(=O)Nc1cc(C(=O)CSc2nnc(C3CC3)n2C2CC2)ccc1O	22%	4%	7%	nt	?	-10%
CN(C)c1cc2c3ccccc3n(C)c2cc1N	?	nt	nt	nt	nt	3.5µM*
COc1ccc(-c2c(C(F)(F)F)oc3c(CN4CCN(C)CC4)c(O)ccc3c2=O)cc1	3%	2%	3.3µM*	-4%	?	-19%
CCCn1cc(SCC(=O)NCc2ccco2)c2ccccc21	?	-5%	2.1µM*	-72%	6.6µM*	-3%
COc1cccc(Nc2c(F)c(OC)c(F)c(F)c2C(=O)O)c1	15%	7%	52%	5%	4%	-2%
Cc1ccccc1N=C(N)Nc1ccccc1C	7%	-1%	?	nt	10µM*	-1%
NC(=S)N=Nc1c(O)n(CCCl)c2ccc(Br)cc12	?	0%	?	-3%	?	23%
O=C1/C(=C/c2cc3c(cc2Cl)OCO3)N2CCC1CC2	11%	0%	16%	-15%	0%	nt
COc1ccc(Cl)cc1NS(=O)(=O)c1cccc(C(=O)NCC(c2ccco2)N(C)C)c1 (stereo not given)	?	5%	54%	-1%	7%	5%
O=[N+]([O-])c1cc(CN2CCN(c3cccc(C(F)(F)F)c3)CC2)c2cccnc2c1O	4µM*	-21%	0.83µM*	nt	?	-82%
CCn1c(=O)c2sccc2n2c(CCCC(=O)NCc3cccnc3)nnc12	7%	0%	25%	7%	13µM*	8%
COCCN1C=C(C(=O)OC)C(c2ccc(Cl)cc2)C(C(=O)OC)=C1	-5%	-2%	10µM*	-1%	0%	46%
Cn1c(=O)c2[nH]c(COCc3nc4c([nH]3)c(=O)n(C)c(=O)n4C)nc2n(C)c1=O	nt	nt	nt	0%	nt	nt
O=S(=O)(Nc1c(S(=O)(=O)c2ccccc2)c2nc3ccccc3nc2n1C1CCCCC1)c1ccccc1	8%	6%	3.7µM*	2%	9.3µM*	-8%
Cc1cc(=O)n2nc(N3CCC(C(=O)NC4CCCc5ccccc54)CC3)sc2n1 (stereo not given)	-5%	0%	?	12%	0.59µM*	-9%
O=C1C(Cc2ccccc2)Nc2ncnc(N3CCc4ccccc4C3)c2N1Cc1ccccc1 (stereo not given)	5%	2%	nt	nt	nt	14%
Cc1cccc(C(=O)OCC(=O)N2CC(=O)Nc3ccccc32)c1C	?	1%	nt	nt	nt	4%
SMILES	HCV inhibitor	SARS PLP yeast	Pf growth 48h	NS1 inh	Pf growth 96h	AMA1 RON2 block
Cc1ccc(CNC(=O)CSc2nc3ccsc3c(=O)n2NC(=O)c2ccccc2)cc1	-19%	5%	59%	-10%	37%	34%
CCCOc1ccc(C(=O)Nc2ccc(N3CCN(C(C)=O)CC3)cc2)cc1	?	10%	?	0%	-17%	-11%
COc1cc(C)ccc1OCCCOc1c(Cl)cccc1Cl	0%	4%	45%	-22%	0.13µM*	53%
CCCn1nnc(NC(=S)NC(=O)/C=C/c2ccco2)n1	13%	3%	23%	16%	1%	23%
Cc1nnc(-c2cccc(Br)c2)c2cn(-c3ccc(Br)cc3)nc12	11µM*	-14%	?	7%	2.6µM*	-14%
Cc1cccc(Nc2nc(NCCCN3CCOCC3)nc(N)c2[N+](=O)[O-])c1	?	13%	15µM*	-3%	?	-23%
Clc1ccc([C@@H](OCCN2CCCCC2)c2ccccc2)cc1	nt	nt	?	nt	3.2µM*	nt
O=c1[nH]c(O)c(/C=C2/C=CC(c3cc(Cl)ccc3Cl)=N2)c(=O)[nH]1	32µM*	-1%	65%	-63%	113%	11%
Oc1[nH]c2ccccc2c1C1=NCCCCC1	-4%	-2%	47%	-33%	?	-18%
CCC(=O)N1CCCC1(C)C(=O)Nc1ccc(C)c(C)c1 (stereo not given)	nt	nt	nt	nt	nt	-3%
CC(=O)Nc1ccc(OS(=O)(=O)c2ccc([N+](=O)[O-])cc2)cc1	-6%	-1%	13µM*	3%	1%	-3%
C#CCSc1nc(-c2cccs2)ccc1C#N	4.5µM*	4%	15%	3%	10%	15%
Cc1nnc2c(Oc3ccccc3)nc3ccccc3n12	21%	1%	8%	-9%	44%	29%
CCC(C)NC(=O)C1CCC(CNS(=O)(=O)c2ccc3c(c2)CC(C)N3C(C)=O)CC1 (stereo not given)	-11%	0%	-4%	-9%	-19%	-4%
Cc1ccc(C(=O)N[C@@H](C)CN2C3=NC[C@@H](Cc4ccccc4)N3C[C@H]2Cc2ccc(O)cc2)cc1Br	-3%	0%	5.2µM*	3%	2.9µM*	-20%
Cc1cccc(OCC(=O)Nc2cc(Cl)ccc2-n2cncn2)c1C	?	3%	?	nt	?	-7%
CC(=O)OC1CC(OC2C(O)CC(OC3C(O)CC(OC4CCC5(C)C(CCC6C5CC(O)C5(C)C(C7=CC(=O)OC7)CCC65O)C4)OC3C)OC2C)OC(C)C1OC1OC(CO)C(O)C(O)C1O (stereo not given)	0.56µM*	nt	nt	nt	nt	14%
Cc1cc(OC(=O)c2cccs2)c2c3c(c(=O)oc2c1)CCCC3	?	-20%	5.9µM*	-23%	54%	-7%
O=C(O)c1cccnc1SCc1ccccc1Cl	18%	-1%	20%	1%	?	1%
CCCC(=O)Nc1ccccc1NC(=O)c1ccc(OC)cc1	8%	-2%	-3%	0%	-24%	-1%

Assay outcomes as filed in PubChem.
